# Data published in PubChem BioAssay (NCATS).
# Unmarked numbers belong to inactive results. Records with an inconclusive call do not appear. A call without a number means that no potency is given here. Active and inactive are the calls of the source. Unless noted, calls follow the shape of the dose curve; as a rule, active = well fitted curve in the direction sought with a large enough effect; inconclusive = small, poorly fitted or top-dose-only effect, or another doubt; inactive = no such curve, though single readings can be large; an effect the other way counts as inactive or inconclusive.
# Columns and labels:
# [1] = NFAT Signaling Pathway (AID 444; active = well fitted curve in either direction with a large enough effect, not every such curve was filed as active;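 also: carbachol stimulus at about its EC50 of 1 µM final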); conditions: Jurkat NFAT-bla M1, carbachol, beta-lactamase ratio, 5 h; at 38 µM (top of the series)
# In short: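 Read-out: CCF4 FRET ratio (460 nm/530 nm) after 1 h RT dye loading, used for %activity and AC50 from titration series. Cells: Jurkat NFAT-β-lactamase/M1 line, treated with compound plus 1 uM carbachol for 5 h, 37 °C.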
# [2] = qHTS Assay for Identification of Small Molecule Antagonists for NFkB Signaling Pathway (AID 895; active = well fitted inhibition curve with a large enough effect in the signal ratio, with a control signal flat, not every such curve was filed as active; the % refers to the signal ratio); conditions: NFkB beta-lactamase reporter cells, FRET ratio 460/530; series mostly up to 38.3 µM
# In short: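 Beta-lactamase reporter read-out (460 and 530 nm emission ratio, 405 nm excitation, 2 hrs substrate loading RT) after 5 hr stimulation with 10 pM TNF alpha in compound-treated NFkB-bla ME-180 cells in low-serum medium.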
# [3] = molecular target: Cytochrome P450 2C19 (Homo sapiens) (UniProt P33261); test: qHTS Assay for Inhibitors and Substrates of Cytochrome P450 2C19 (AID 899); conditions: recombinant CYP2C19, luciferin-H EGE luminescence; series mostly up to 57.1 µM; also: nearly all actives have a fitted effect of over 60% in size; also: potency is read from the fitted curve at half-maximal effect
# In short: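 Reactions contain 5nM enzyme, 10uM Luciferin-H EGE (KM) and 50mM KPO4; compound preincubates 10 min at 37C, NADPH regeneration starts turnover for 60 min. Luminescence after detection reagent gives activity.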
# [4] = qHTS for differential inhibitors of proliferation of Plasmodium falciparum line GB4 (AID 1816); conditions: Potency: Plasmodium falciparum GB4 proliferation inhibition; series mostly up to 28.7 µM;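 also: parasite growth measured after 72 h incubation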; also: potency is read from the fitted curve at half-maximal effect
# [5] = qHTS for differential inhibitors of proliferation of Plasmodium falciparum line D10 (AID 1877); conditions: series mostly up to 28.7 µM;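 also: parasites grown with compound for 72 h before DNA staining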; also: potency is read from the fitted curve at half-maximal effect
# [6] = Quantitative high throughput screen for delayed death inhibitors of the malarial parasite plastid, 96 hour incubation (AID 488745); conditions: Plasmodium falciparum growth; series mostly up to 28.7 µM; also: nearly all actives have a fitted effect of over 70% in size
# In short: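 Two-generation (96 h) exposure of luciferase-reporter P. falciparum in erythrocytes, 2% hematocrit, 0.1% parasitemia final, 37 C, 5% CO2, RPMI 1640 with 0.5% Albumax. Growth inhibition scored by reduced luminescence.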
# [7] = qHTS Assay for Identification of Small Molecule Agonists for Hypoxia Response Element Signaling Pathway (AID 914; active = well fitted activation curve with a large enough effect in the signal ratio, with a control signal flat, not every such curve was filed as active; the % refers to the signal ratio); conditions: ME-180 (cervical carcinoma) HRE-bla reporter, beta-lactamase ratio, CoCl2, 17 h; activation: stronger effect = higher value
# In short: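 Positive modulation of EC50 CoCl2-induced hypoxia response element signaling is measured in ME-180 cells with a beta-lactamase reporter. Compounds are titrated, incubation runs 17 hours, and %Activity derives from the blue/green ratio.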
# [8] = molecular target: Cytochrome P450 2C9 (Homo sapiens) (UniProt P11712); test: qHTS Assay for Inhibitors and Substrates of Cytochrome P450 2C9 (AID 883); conditions: recombinant CYP2C9, luciferin-H luminescence, 60 min; series mostly up to 57.1 µM; also: nearly all actives have a fitted effect of over 60% in size; also: potency is read from the fitted curve at half-maximal effect
# In short: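 Turnover of Luciferin-H (100uM, KM) by 10nM human CYP2C9 was measured over 60 min at 37C with NADPH regeneration; inhibitors and some substrates reduce luminescence. Data normalized to sulphaphenazole 57uM.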
# [9] = molecular target: Cytochrome P450 3A4 (Homo sapiens) (UniProt P08684); test: qHTS Assay for Inhibitors and Substrates of Cytochrome P450 3A4 (AID 884); conditions: recombinant CYP3A4, Luciferin-PPXE luminescence; series mostly up to 57.1 µM; also: nearly all actives have a fitted effect of over 50% in size
# In short: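 Luminescent readout of luciferin produced by CYP3A4 (20 nM) dealkylation of Luciferin-PPXE, 25 uM (its KM). NADPH-driven reaction ran 60 min at RT after 10 min compound preincubation; data scaled to 57 uM ketoconazole as 100% inhibition.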
# [10] = Confirmation and Secondary Assay for Modulators of Hemoglobin Beta Chain Splicing at IVS2 654 locus (AID 910); conditions: HeLa EGFP-654 splicing reporter, GFP fluorescence, 48 h; series mostly up to 46.1 µM;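 also: HeLa cells stably carrying EGFP split by mutant beta-globin IVS2-654 intron; per-well total GFP intensity by laser scanning cytometry after 2-day treatment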
# In short: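 Readout: per-well total peak green fluorescence (488 nm ex, 500–520 nm em) from objects 5–250 µm, reflecting correct splicing of an EGFP-654 reporter. Compounds were applied for 2 days at 37 °C to overnight-plated HeLa EGFP-654 cells; controls were DMSO and 500 nM IVS2-654 PNA.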
# [11] = qHTS for differential inhibitors of proliferation of Plasmodium falciparum line 3D7 (AID 1876); also: potency is read from the fitted curve at half-maximal effect; conditions: P. falciparum 3D7 proliferation inhibition; series mostly up to 28.7 µM
# [12] = molecular target: RecQ-like DNA helicase BLM (Homo sapiens) (UniProt P54132); test: qHTS Validation Assay for Inhibitors of Bloom's syndrome helicase (BLM) (AID 2364); conditions: BLM helicase DNA unwinding, fluorescence, in vitro; series mostly up to 57.1 µM
# In short: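 Forked 20-bp duplex substrate (200 nM, TAMRA/BHQ-2) plus 2 mM ATP added after 15 min compound preincubation with 50 nM enzyme, pH 8.0, poly(dI-dC) 2.5 ug/ml. Strand separation followed by fluorescence (525/598 nm) over 2 h, normalized to enzyme-free and DMSO controls.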
# [13] = Quantitative high throughput screen for delayed death inhibitors of the malarial parasite plastid, 48 hour incubation (AID 488752); conditions: Plasmodium falciparum growth; series mostly up to 28.7 µM; also: nearly all actives have a fitted effect of over 65% in size; also: potency is read from the fitted curve at half-maximal effect
# In short: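 Cultures: infected erythrocytes at final 2% hematocrit and 0.1% parasitemia in Albumax-supplemented RPMI. Parasites express integrated firefly luciferase. Incubation with compound lasts 48 h before luminescent detection of remaining reporter activity.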
# [14] = qHTS Assay for Modulators of Human Peripheral Myelin Protein 22 (PMP22) Expression/Activity (AID 1967; active = well fitted curve in the direction sought with a large enough effect in the signal ratio; the % refers to the signal ratio); conditions: Cell-based PMP22 reporter, dual-color luciferase ratio, mouse Pmp22 promoter in mouse Schwann cells; series mostly up to 115 µM
# In short: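 Luminescence ratio of Pmp22 promoter-driven green luciferase to EF-alpha-driven red luciferase, in engineered mouse MSC80 Schwann cells, served as read-out. Compounds were incubated 24h; untreated cells defined 0% Activity; curves were classified by r2, magnitude and activity.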
# Chain of Cytochrome P450 2C9 (Homo sapiens) (P11712 whole entry, looked up): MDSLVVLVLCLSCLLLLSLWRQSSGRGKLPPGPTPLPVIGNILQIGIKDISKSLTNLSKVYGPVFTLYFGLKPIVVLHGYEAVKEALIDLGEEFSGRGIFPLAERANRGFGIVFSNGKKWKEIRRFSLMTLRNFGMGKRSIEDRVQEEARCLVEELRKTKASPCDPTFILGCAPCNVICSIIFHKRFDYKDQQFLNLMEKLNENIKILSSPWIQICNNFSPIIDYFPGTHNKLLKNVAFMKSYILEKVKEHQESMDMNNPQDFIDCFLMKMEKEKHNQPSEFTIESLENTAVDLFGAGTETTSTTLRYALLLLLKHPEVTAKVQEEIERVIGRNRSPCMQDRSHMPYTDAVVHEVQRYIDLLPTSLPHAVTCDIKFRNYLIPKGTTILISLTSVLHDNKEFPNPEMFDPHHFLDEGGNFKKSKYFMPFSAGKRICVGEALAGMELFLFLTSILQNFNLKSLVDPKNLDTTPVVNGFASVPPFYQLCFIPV
# Chain of Cytochrome P450 3A4 (Homo sapiens) (P08684 whole entry, looked up): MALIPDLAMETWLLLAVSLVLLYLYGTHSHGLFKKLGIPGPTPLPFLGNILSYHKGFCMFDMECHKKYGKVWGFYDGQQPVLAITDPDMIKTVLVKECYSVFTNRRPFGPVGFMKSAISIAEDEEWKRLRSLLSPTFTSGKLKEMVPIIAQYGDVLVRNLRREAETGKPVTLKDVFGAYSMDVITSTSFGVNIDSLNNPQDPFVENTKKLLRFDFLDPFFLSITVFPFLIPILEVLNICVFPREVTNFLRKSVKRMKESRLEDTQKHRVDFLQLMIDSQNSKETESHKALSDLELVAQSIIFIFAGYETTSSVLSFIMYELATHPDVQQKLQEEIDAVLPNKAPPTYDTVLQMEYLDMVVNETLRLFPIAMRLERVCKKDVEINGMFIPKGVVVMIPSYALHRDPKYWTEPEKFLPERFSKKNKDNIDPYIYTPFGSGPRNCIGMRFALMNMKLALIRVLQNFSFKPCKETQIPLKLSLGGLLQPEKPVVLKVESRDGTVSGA
# Chain of Cytochrome P450 2C19 (Homo sapiens) (P33261 whole entry, looked up): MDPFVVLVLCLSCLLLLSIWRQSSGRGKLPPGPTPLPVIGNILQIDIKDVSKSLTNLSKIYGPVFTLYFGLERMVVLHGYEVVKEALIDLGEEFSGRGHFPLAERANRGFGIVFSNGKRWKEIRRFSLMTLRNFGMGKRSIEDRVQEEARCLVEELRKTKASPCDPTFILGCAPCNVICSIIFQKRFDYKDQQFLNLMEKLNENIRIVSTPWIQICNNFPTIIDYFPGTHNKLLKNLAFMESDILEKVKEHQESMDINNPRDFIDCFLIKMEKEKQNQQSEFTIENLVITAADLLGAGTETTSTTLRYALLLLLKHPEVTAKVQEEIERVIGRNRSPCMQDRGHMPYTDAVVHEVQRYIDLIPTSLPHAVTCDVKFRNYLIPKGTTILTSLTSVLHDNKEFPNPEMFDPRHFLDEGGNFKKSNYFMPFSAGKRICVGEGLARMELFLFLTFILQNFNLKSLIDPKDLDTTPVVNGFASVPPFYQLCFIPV
# Chain of RecQ-like DNA helicase BLM (Homo sapiens) (P54132 whole entry, looked up): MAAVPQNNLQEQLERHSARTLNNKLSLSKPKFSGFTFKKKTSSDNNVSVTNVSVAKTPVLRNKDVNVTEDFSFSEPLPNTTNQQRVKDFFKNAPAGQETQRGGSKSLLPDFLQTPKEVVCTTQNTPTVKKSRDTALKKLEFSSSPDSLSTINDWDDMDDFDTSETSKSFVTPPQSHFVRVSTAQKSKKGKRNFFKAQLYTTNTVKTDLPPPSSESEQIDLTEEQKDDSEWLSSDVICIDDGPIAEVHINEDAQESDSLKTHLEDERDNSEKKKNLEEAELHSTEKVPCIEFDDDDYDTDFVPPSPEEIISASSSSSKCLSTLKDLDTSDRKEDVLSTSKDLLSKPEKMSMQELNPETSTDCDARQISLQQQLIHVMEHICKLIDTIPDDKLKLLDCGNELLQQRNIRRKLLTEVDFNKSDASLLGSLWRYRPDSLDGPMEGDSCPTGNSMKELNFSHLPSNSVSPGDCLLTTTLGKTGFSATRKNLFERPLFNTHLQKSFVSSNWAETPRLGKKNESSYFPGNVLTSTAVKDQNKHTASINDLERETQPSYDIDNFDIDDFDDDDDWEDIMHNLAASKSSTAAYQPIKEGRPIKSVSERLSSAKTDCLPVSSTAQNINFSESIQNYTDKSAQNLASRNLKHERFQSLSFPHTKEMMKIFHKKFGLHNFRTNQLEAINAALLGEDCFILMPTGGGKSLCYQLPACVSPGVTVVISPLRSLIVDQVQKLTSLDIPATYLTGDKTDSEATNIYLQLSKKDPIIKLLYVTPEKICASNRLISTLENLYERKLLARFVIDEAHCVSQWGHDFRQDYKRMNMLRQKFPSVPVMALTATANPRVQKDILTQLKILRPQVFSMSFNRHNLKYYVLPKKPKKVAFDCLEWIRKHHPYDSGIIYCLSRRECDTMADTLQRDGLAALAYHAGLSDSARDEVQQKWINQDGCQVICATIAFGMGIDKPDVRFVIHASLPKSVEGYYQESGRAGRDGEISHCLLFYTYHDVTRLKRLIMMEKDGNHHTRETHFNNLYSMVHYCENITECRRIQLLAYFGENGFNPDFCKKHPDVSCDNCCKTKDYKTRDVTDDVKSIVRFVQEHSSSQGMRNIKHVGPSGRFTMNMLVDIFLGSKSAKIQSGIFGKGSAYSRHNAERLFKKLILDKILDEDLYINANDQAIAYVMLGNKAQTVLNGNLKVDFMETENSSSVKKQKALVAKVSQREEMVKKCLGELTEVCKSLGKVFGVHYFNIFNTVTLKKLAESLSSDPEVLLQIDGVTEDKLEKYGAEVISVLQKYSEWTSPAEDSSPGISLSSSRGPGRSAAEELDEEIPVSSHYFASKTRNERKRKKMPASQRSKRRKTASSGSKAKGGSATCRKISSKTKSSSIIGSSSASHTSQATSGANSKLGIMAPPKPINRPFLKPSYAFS
compound,measurement,setting,value
COc1ccc(-n2nc(C(F)(F)F)cc2-c2ccc(Cl)cc2)cc1,"activity change, negative = inhibition",[1],-91.5% (active)
same,Potency,[2],inactive
same,Potency,[3],7.94 µM (active)
same,Potency,[4],11.2 µM (active)
same,Potency,[5],12.6 µM (active)
same,Potency,[6],inactive
C[C@H](N)Cc1c[nH]c2ccc(O)cc12,"activity change, negative = inhibition",[1],3.63%
same,activation,[7],-4.29%
C=CCN1CC[C@@]23c4c5ccc(O)c4O[C@H]2/C(=N\N=C2/CC[C@@]4(O)[C@H]6Cc7ccc(O)c8c7[C@@]4(CCN6CC=C)[C@@H]2O8)CC[C@]3(O)[C@@H]1C5,Potency,[2],inactive
same,activation,[7],0.657%
N[C@H](CP(=O)(O)O)C(=O)O,Potency,[8],inactive
same,Potency,[3],inactive
CN1C(=O)CCS(=O)(=O)[C@H]1c1ccc(Cl)cc1,Potency,[8],inactive
same,Potency,[9],inactive
same,Potency,[3],inactive
same,Potency,[10],inactive
CC(C)(C)c1o[nH]c(=O)c1C[C@H](N)C(=O)O,"activity change, negative = inhibition",[1],-2.55%
CN1CCc2cc(O)cc3c2C1Cc1ccc(O)c(O)c1-3 (stereo not given),Potency,[4],8.91 µM (active)
same,Potency,[11],11.2 µM (active)
same,Potency,[5],12.6 µM (active)
same,Potency,[12],inactive
same,Potency,[13],18.5 µM (active)
CN1[C@@H]2CC[C@H]1CC(O[C@@H](c1ccccc1)c1ccc(Cl)cc1)C2 (stereo not given in full),activation,[7],-9.36%
CCOC(=O)c1ncn2c1[C@H]1CCCN1C(=O)c1cc(OC)ccc1-2,"activity change, negative = inhibition",[1],7.15%
same,Potency,[8],inactive
same,Potency,[9],inactive
same,Potency,[3],inactive
C[C@@H](Cc1ccc(OCC(=O)O)cc1)NC[C@H](O)c1cccc(Cl)c1,Potency,[8],6.31 µM (active)
same,Potency,[3],5.01 µM (active)
CCN1C[C@]2(C)CC[C@H](O)[C@@]34C5C[C@@H]6[C@@H](OC)C[C@@](O)(C5[C@H]6O)[C@@H](CC23)[C@@H]14 (stereo not given in full),Potency,[9],inactive
COc1ccc(CNC(=O)/C=C\c2ccc3[nH]cc(CCN(C)C)c3c2)cc1,"activity change, negative = inhibition",[1],-13.5%
same,Potency,[8],inactive
same,Potency,[3],inactive
C[C@@H]1O[C@@H](O[C@H]2C[C@@H](O)[C@]3(CO)[C@@H]4C(CC[C@]3(O)C2)[C@@]2(O)CC[C@H](C3=CC(=O)OC3)[C@@]2(C)C[C@H]4O)[C@H](O)[C@H](O)[C@H]1O (stereo not given in full),Potency,[9],inactive
same,Potency,[12],inactive
NC[C@H](CP(=O)(O)O)c1ccc(Cl)cc1,Potency,[9],inactive
same,Potency,[2],inactive
same,activation,[7],-2.39%
CC1OC(=O)C(C(C)C)NC(=O)C(C(C)C)OC(=O)C(C(C)C)NC(=O)C(C)OC(=O)C(C(C)C)NC(=O)C(C(C)C)OC(=O)C(C(C)C)NC(=O)C(C)OC(=O)C(C(C)C)NC(=O)C(C(C)C)OC(=O)C(C(C)C)NC1=O (stereo not given),Potency,[10],inactive
N#CC(C#N)=Cc1ccc([N+](=O)[O-])c(O)c1,Potency,[2],inactive
same,Potency,[4],inactive
same,Potency,[5],inactive
same,outcome,[14],inactive
same,Potency,[6],inactive
same,Potency,[13],inactive
